Hits are enriched below; roughly 8% of the tested compounds scored in any of these assays.
Lassa entry: Lassa virus entry inhibition; hit rate 4.1% among 18,000; AID 720533; Lassa virus pseudotyped entry inhibition, cell-based qHTS; Potency, µM (highest dose often 49.2 µM), without a hit: at the highest dose activity change, negative = inhibition, usual class: inhibitors
MARV entry inh: blocks Marburg virus binding or cell entry; Marburg virus pseudotype entry/binding inhibition, cell-based; Potency, µM (doses to about 49.2 µM), inactives show at the highest dose activity change, negative = inhibition, hits mostly inhibitors; hit rate 6.5% among 18,000
The depositor's hits bear a star; ? = inconclusive; · = no result given; ! = a repeat was not active; [ ] = another dose, or the depositor's remark. Calls come from the whole dose curve; tested in HEK293 cells. % is set by controls: 0 for no effect and ±100 for the full control effect; potency is the fitted concentration of half-maximal effect.

SMILES	Lassa entry	MARV entry inh
Cc1cc(-c2ccnc(-n3ncc(C(=O)NCC4CCCN(C)C4)c3C3CC3)n2)c(C)s1 (configuration not stated)	5%	?
CN1CCN2c3ccccc3Cc3ccccc3C2C1 (configuration not stated)	?	35µM*
COc1cc(OC)cc(-c2sc3ccccc3c(=O)c2I)c1	?	18µM*
COc1ccc(CC2NCCc3cc(OC)c(OC)cc32)cc1OC (configuration not stated)	2%	-18%
O=C(Nc1cccc(C(=O)Nc2ccc(S(=O)(=O)O)c3cc(S(=O)(=O)O)cc(S(=O)(=O)O)c23)c1)Nc1cccc(C(=O)Nc2ccc(S(=O)(=O)O)c3cc(S(=O)(=O)O)cc(S(=O)(=O)O)c23)c1	-28%	32µM*!
CCOC(=O)C1Oc2ccccc2C(C(=O)OC)=C1C(=O)OC (configuration not stated)	-5%	11%
C[N+]1(CCCCC[N+]2(C)CCCC2)CCCC1	-14%[17.8 µM]	-4%
C[C@H]1N[S+](=O)([O-])c2cc(Cl)ccc2O[C@H]1c1ccccc1	29%	23%
N#Cc1cccc(Nc2nccc(-c3cnn4ncccc34)n2)c1	·	0.025µM*
O=c1cc(-c2ccc(O)cc2)oc2ccc(O)cc12	11µM*	56%
O=C(Nc1ccc(O)c2c(=O)cc(-c3ccccc3Cl)oc12)c1ccc(Cl)cc1Cl	-8%	-7%
COCCOC(=O)C1=C(C)NC(C)=C(C(=O)OC/C=C/c2ccccc2)C1c1cccc([N+](=O)[O-])c1 (configuration not stated)	13µM*	6.3µM*
Cl.Cl.Cl.Cl.Cl.Cl.N.N.N.N.NNNNN.NNNNN.O.O.[Ru].[Ru].[Ru]	-2%	-22%
O=C1NC(=O)c2c1c1c3ccccc3[nH]c1c1[nH]c3ccccc3c21	-17%	?
COc1ccc(CC(N)C(=O)N[C@H]2[C@@H](O)[C@H](n3cnc4c(N(C)C)ncnc43)O[C@@H]2CO)cc1 (some centres not stated)	1.3µM*	6.3µM*
CN(C(=O)Cc1ccc(Cl)c(Cl)c1)[C@H](CN1CCCC1)c1ccccc1	20µM*	7.1µM*
CN(Cc1ccco1)Cc1cc(-c2ccnc3cc(Cl)ccc23)ccc1O	-14%	-14%
CCCCCCCC(=O)CC[C@@H]1[C@@H](C/C=C\CCCC(=O)OC(C)C)[C@@H](O)C[C@H]1O	16µM*	?
COc1ccc2c(c1OC)C(=O)O[C@H]2C1c2c(cc3c(c2OC)OCO3)CCN1C (some centres not stated)	?	6%
O=C1[C@H]2[C@@H]3[C@@H](O)[C@H](O)CC(=NOCc4ccccc4)[C@H]3CC[C@H]2C(=O)N1Cc1ccc2c(c1)OCO2	·	-38%[8.59 µM]
FC(F)(F)c1cc(NC(=S)NC(c2ccccc2)c2ccccc2)cc(C(F)(F)F)c1	-44%	?
COc1ccc(NC(=O)c2ccc(-c3ccc(C)c4ccccc34)o2)cc1	26%	14%
CC1=C2C3OC(=O)C(C)C3CC[C@@]2(C)C=CC1=O (some centres not stated)	4%	-1%
Cc1scc2c1N(C(=O)CN1CCN(C)CC1)c1ccccc1NC2=O	2%	-3%
CN1C/C(=C/c2ccc(B(O)O)cc2)C(=O)/C(=C/c2ccc(B(O)O)cc2)C1	13µM*	6.3µM*
SMILES	Lassa entry	MARV entry inh
CCCCC/C=C\C/C=C\CCCCCCCCCC(=O)NC(C)C(=O)O (configuration not stated)	12%	-24%
COc1ccc(F)c(CN2CCOc3ccc(CN4CCC(Oc5cccnc5)CC4)cc3C2)c1	6%	?
O=C(NCCCc1ccccc1)c1cccc(NC(=O)C2CC2)c1	-28%	5%
COc1cccc(Cc2nc3cccnc3n2C2CCN(C(=O)c3n[nH]c4c3CCCC4)CC2)c1	18%	?
c1ccc2sc(C3(N4CCCC4)CCCCC3)cc2c1	1%	6.3µM*
CC1(C)C(=O)C=C[C@@]2(C)C1C=C[C@@]1(C)C2CC[C@@]2(C)C(c3ccoc3)OC(=O)C3OC312 (some centres not stated)	?	7.9µM*
CC(C)(C)C(=O)OCOC(=O)C1N2C(=O)CC2S(=O)(=O)C1(C)C (configuration not stated)	-6%	13%
c1ccc(CN(CC2=NCCN2)c2ccccc2)cc1	-4%	?
CN(c1ccc([N+](=O)[O-])cc1)c1cc2c(c3c1ccn3C)C1CCC2C1 (configuration not stated)	13%	-12%
COc1cccc([C@@H]2Oc3ccc(OC)cc3C[C@@H]2OC(=O)N[C@H]2CCCc3ccccc32)c1	-1%[8.59 µM]	3%[8.59 µM]
O=C(NCC1Cc2cccc(-c3ncccn3)c2O1)c1cccc(-c2ccccc2F)c1 (configuration not stated)	-14%	-1%
CN1CCN(CCC(=O)N2c3ccccc3Sc3ccc(C(F)(F)F)cc32)CC1	?	16µM*
C[C@H]1CCC/C=C/[C@@H]2C[C@H](O)C[C@H]2[C@H](O)/C=C/C(=O)O1	1.1µM*	1.1µM*
CC(C)NCC(O)c1ccc(O)c(O)c1 (configuration not stated)	5%	-16%
c1ccc2c(c1)Sc1ccccc1N2CC1CN2CCC1CC2 (configuration not stated)	?	13µM*
COc1cc(CNC(=O)CCCC/C=C/C(C)C)ccc1O	25µM*!	7%
CSCC[C@H](NC(=O)c1ccc(NC[C@@H](N)CS)cc1-c1ccccc1)C(=O)O	-13%	25%
CN(C)Cc1ccccc1-c1nc(N2CCOCC2)c2ccccc2n1	-11%	18µM*
CCCCC/C=C\C/C=C\CCCCCCCC(=O)NC(C)C(=O)O (configuration not stated)	-2%	1%
C=CCCCCCCCCCCCC(O)CC(O)COC(C)=O (configuration not stated)	11%	15%
O=C1c2ccccc2C(=O)c2ccccc21	6%	5%
C[n+]1ccc(/C=C/c2ccc3ccccc3c2)cc1	11µM*	?
C[C@@H](NCCCc1cccc(C(F)(F)F)c1)c1cccc2ccccc12	16µM*	6.3µM*
Cc1ccsc1C(=CCCN1CCC[C@@H](C(=O)O)C1)c1sccc1C	-2%	10%
O[C@@H]1[C@@H]2O[P@@](O)(=S)OC[C@H]2O[C@H]1n1cnc2cc(Cl)c(Cl)cc21	-1%	3%
CSCC[C@@H]1NC(=O)[C@@H](NC(=O)[C@H](CCCNC(=N)N)NC(=O)[C@H](CC(C)C)NC(=O)[C@H](CCSC)NC(=O)[C@H](CC(=O)O)NC(=O)[C@H](Cc2ccccc2)NC(=O)[C@@H](N)CC(=O)O)CSSC[C@@H](C(=O)N[C@@H](Cc2c[nH]c3ccccc23)C(=O)N[C@@H](CCC(N)=O)C(=O)N[C@H](C(=O)O)C(C)C)NC(=O)[C@@H]2CCCN2C(=O)[C@H](CCCNC(=N)N)NC(=O)[C@H](Cc2ccc(O)cc2)NC(=O)[C@H](C(C)C)NC(=O)[C@H](CCCNC(=N)N)NC(=O)CNC(=O)[C@H](CC(C)C)NC1=O	6%	7%
O=C(Cc1ccc(Cl)c(Cl)c1)N1CCCC[C@H]1CN1CCCC1	-25%	?
OCCN1CCN(CCCN2c3ccccc3C=Cc3ccccc32)CC1	25µM*!	11µM*
CC(=O)NC1C(OC2OC(CC(O)C3OC([N+]4=CCC(=O)NC4=O)C(O)C3O)C(O)C(O)C2NC(=O)/C=C/CCCCCCCCC(C)C)OC(CO)C(O)C1O (configuration not stated)	-28%	?
